Assay results as given in PubChem BioAssay (NCI).
The panel holds about 79,000 compounds, 15% with a hit somewhere; the sample as a whole holds those more often. Active and inactive are the calls of the source. No stated cut-off is given here; in the data, active means growth inhibition above about 70%; inactive means the rest.

Experiments:
[1] = NCI Yeast Anticancer Drug Screen. Data for the rad52 strain (AID 147);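 further: 0% = growth of vehicle-treated control cultures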; conditions: S. cerevisiae rad52 mutant growth inhibition, stronger effect = higher value
How it was run: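 Growth of repair-deficient yeast cells was compared between compound-treated and vehicle-treated cultures to give percent inhibition.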

[2] = NCI Yeast Anticancer Drug Screen. Data for the rad50EPP+ strain (AID 151);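 further: 0% = growth of vehicle-treated control cultures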; conditions: S. cerevisiae rad50 mutant strain, stronger effect = higher value
How it was run: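 Measured: growth inhibition of rad50EPP+ yeast. Reference: vehicle-treated controls. Screen uses strains with defined genetic alterations in DNA damage repair or cell cycle control.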

[3] = NCI Yeast Anticancer Drug Screen. Data for the mgt1 strain (AID 153); conditions: S. cerevisiae mgt1 mutant growth inhibition, stronger effect = higher value
How it was run: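 Compounds were applied to mgt1 mutant yeast, and growth was then compared against vehicle-treated control cultures to give percent inhibition.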

[4] = NCI Yeast Anticancer Drug Screen. Data for the rad50 strain (AID 155);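 further: 0% = growth of vehicle-only cultures of the same strain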; conditions: S. cerevisiae rad50 strain growth inhibition, stronger effect = higher value
How it was run: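 Compounds were tested on a yeast strain with an engineered DNA damage repair alteration; the reported value is growth inhibition normalised to vehicle treatment.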

[5] = NCI Yeast Anticancer Drug Screen. Data for the mec2-1 strain (AID 157); conditions: S. cerevisiae mec2-1 strain, stronger effect = higher value
How it was run: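 Compounds were applied to mec2-1 yeast cells. Their growth was then compared with that of vehicle-treated cultures to give growth inhibition.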

[6] = NCI Yeast Anticancer Drug Screen. Data for the rad14 strain (AID 159);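 further: 0% = growth of vehicle-treated control cultures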; conditions: S. cerevisiae rad14 strain growth inhibition, stronger effect = higher value
How it was run: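 Compound-treated yeast with a defined DNA-repair lesion; growth inhibition normalised to vehicle-treated cultures.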

[7] = NCI Yeast Anticancer Drug Screen. Data for the sgs1 mgt1 strain (AID 161);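 further: 0% = growth of cultures given vehicle only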; conditions: S. cerevisiae sgs1 mgt1 strain, stronger effect = higher value
How it was run: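 Compounds are added to genetically altered yeast, and growth is compared with cultures given vehicle alone to give percent inhibition.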

[8] = NCI Yeast Anticancer Drug Screen. Data for the CLN2oe strain (AID 163);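 further: 0% = growth of vehicle-only control cultures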; conditions: S. cerevisiae CLN2oe strain, stronger effect = higher value
How it was run: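 Cells of an engineered yeast line with disturbed cell-cycle regulation are treated with compound. Inhibition of growth is then calculated relative to the vehicle-treated reference.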

[9] = NCI Yeast Anticancer Drug Screen. Data for the cln2 rad14 strain (AID 165);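 further: 0% = growth equal to vehicle treated cultures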; conditions: S. cerevisiae cln2 rad14 strain, stronger effect = higher value
How it was run: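 Strain: cln2 rad14 yeast, altered in cell cycle control and DNA damage repair. Read-out: growth inhibition vs vehicle.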

[10] = NCI Yeast Anticancer Drug Screen. Data for the bub3 strain (AID 167); conditions: S. cerevisiae bub3 mutant strain, stronger effect = higher value
How it was run: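 Growth of a checkpoint-deficient yeast mutant is measured after compound exposure. Values represent inhibition relative to vehicle.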

[11] = NCI Yeast Anticancer Drug Screen. Data for the wt2 strain (AID 169);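 further: 0% = growth of vehicle-treated yeast cultures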; conditions: S. cerevisiae wt2 strain growth inhibition, stronger effect = higher value
How it was run: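 Growth of compound-treated yeast is measured and expressed as inhibition relative to vehicle-only controls.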

[12] = NCI Yeast Anticancer Drug Screen. Data for the mlh1 strain (AID 171);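 further: 0% = growth of vehicle-treated control cultures of the same strain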; conditions: S. cerevisiae mlh1 strain growth inhibition, stronger effect = higher value
How it was run: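 Test agents were incubated with yeast bearing a defined DNA damage repair or cell cycle control alteration; values are growth inhibition normalised to vehicle-treated cultures.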

[13] = NCI Yeast Anticancer Drug Screen. Data for the sgs1 strain (AID 173);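 further: 0% = growth of vehicle-only control cultures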; conditions: S. cerevisiae sgs1 mutant, stronger effect = higher value
How it was run: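 Strain with an altered DNA repair or cell cycle pathway exposed to compound. Growth then measured. Value = inhibition versus vehicle control.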

[14] = NCI Yeast Anticancer Drug Screen. Data for the mlh1 rad18 strain (AID 175); conditions: S. cerevisiae mlh1 rad18 strain growth inhibition, stronger effect = higher value
How it was run: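 A repair-deficient yeast strain is exposed to test compound, and growth is scored relative to vehicle-treated controls.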

[15] = at 5.0 µM (retest, dose inferred, filed as 0.5)
[16] = at 50.0 µM (retest, dose inferred, filed as 5.0)

Measured: growth inhibition

CC[C@@]1(O)C(=O)OCc2c1cc1n(c2=O)Cc2cc3ccccc3nc2-1
inactive: [3]; at 1.2 µM 0% | [3]; at 3.7 µM 6% | [5]; at 1.2 µM 47% | [6]; at 1.2 µM 21% | [6]; at 3.7 µM 55% | [7]; [15] 53% | [8]; at 1.2 µM 8% | [8]; at 3.7 µM 55% | [9]; [15] 14% | [9]; at 50.0 µM 58% | [10]; at 1.2 µM -12% | [10]; at 3.7 µM 15% | [10]; [15] -16% | [11]; at 1.2 µM 17% | [11]; at 3.7 µM 57% | [12]; at 1.2 µM -2% | [12]; at 3.7 µM 35% | [13]; at 1.2 µM 29% | [14]; [15] 39%
active: [1]; at 1.2 µM 97% | [1]; at 3.7 µM 98% | [1]; at 11.0 µM 98% | [1]; at 33.0 µM 97% | [1]; at 100.0 µM 95% | [2]; at 1.2 µM 89% | [2]; at 3.7 µM 95% | [2]; at 11.0 µM 97% | [2]; at 33.0 µM 97% | [2]; at 100.0 µM 96% | [3]; at 11.0 µM 79% | [3]; at 33.0 µM 91% | [3]; at 100.0 µM 92% | [4]; at 1.2 µM 97% | [4]; at 3.7 µM 97% | [4]; [15] 97% | [4]; at 11.0 µM 96% | [4]; at 33.0 µM 96% | [4]; [16] 97% | [4]; at 50.0 µM 86.9% | [4]; at 100.0 µM 95% | [5]; at 3.7 µM 95% | [5]; [15] 73% | [5]; at 11.0 µM 97% | [5]; at 33.0 µM 98% | [5]; [16] 98% | [5]; at 50.0 µM 88.2% | [5]; at 100.0 µM 97% | [6]; at 11.0 µM 89% | [6]; at 33.0 µM 97% | [6]; at 100.0 µM 96% | [7]; [16] 95% | [7]; at 50.0 µM 81.7% | [8]; at 11.0 µM 89% | [8]; at 33.0 µM 93% | [8]; at 100.0 µM 91% | [9]; [16] 89% | [10]; at 11.0 µM 90% | [10]; at 33.0 µM 95% | [10]; [16] 90% | [10]; at 50.0 µM 78.5% | [10]; at 100.0 µM 96% | [11]; at 11.0 µM 92% | [11]; at 33.0 µM 97% | [11]; at 100.0 µM 96% | [12]; at 11.0 µM 84% | [12]; at 33.0 µM 93% | [12]; at 100.0 µM 93% | [13]; at 3.7 µM 82% | [13]; at 11.0 µM 95% | [13]; at 33.0 µM 96% | [13]; at 100.0 µM 95% | [14]; [16] 93% | [14]; at 50.0 µM 81.7%
